This is a sample that favours compounds with a hit; in the whole collection about 11% have one here.
HEK293 tox: Cytotoxic Profiling in HEK 293 Cell Line of Diverse Libraries Using Quantitative High-Throughput Screening; hit rate 6.6% among 94,000; HEK 293 viability, ATP luminescence (CellTiter-Glo), 48-72 h; Potency, µM (series often up to 115 µM), hits mostly inhibitors; AID 1345083, 2018; also: nearly all actives have a fitted effect of over 60% in size
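Read-out: CellTiter-Glo ATP luminescence. Cells: HEK 293, 250 cells/well. Exposure: 48 or 72 hr, 37 degree Celsius.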
3T3 cytotox: Cytotoxic Profiling in NIH 3T3 Cell Line of Diverse Libraries Using Quantitative High-Throughput Screening. NIH 3T3 viability, CellTiter-Glo ATP luminescence, 48-72 h. Potency, µM (highest dose often 96.7 µM), hits mostly inhibitors. hit rate 4.3% among 94,000; also: nearly all actives have a fitted effect of over 55% in size
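NIH 3T3 cells at 400 cells/well received 23 nL of compound by pintool and were incubated 48 or 72 h at 37 °C. Viability was read as ATP-coupled CellTiter-Glo luminescence.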
hNpr1 antagonist: Natriuretic polypeptide receptor (hNpr1) antagonism - Primary qHTS; Atrial natriuretic peptide receptor 1 (Homo sapiens), P16066; Potency, µM (doses to about 46.3 µM), hits mostly inhibitors; hit rate 1.6% among 76,000; AID 1347048, 2019; HEK293 hNpr1 GloSensor cGMP, ANP-stimulated luminescence; calls by dose curve; also: nearly all actives have a fitted effect of over 60% in size
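HEK293 cells stably expressing human Npr1 and cGMP GloSensor pGS-40F, loaded 2 h with 2% GloSensor reagent, given compound 30 min at room temperature. Luminescence read before and 20 min after 0.1 nM hNppA.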
Luciferase inh: Firefly luciferase inhibition profiling of diverse chemical library using quantitative high-throughput screening. Luciferin 4-monooxygenase (Photinus pyralis), P08659. purified P. pyralis luciferase, luminescence, biochemical. Potency, µM (series often up to 115 µM), usual class: inhibitors. hit rate 2.5% among 76,000. AID 1347043, 2019; also: nearly all actives have a fitted effect of over 65% in size
Target sequence (P08659 whole entry, looked up): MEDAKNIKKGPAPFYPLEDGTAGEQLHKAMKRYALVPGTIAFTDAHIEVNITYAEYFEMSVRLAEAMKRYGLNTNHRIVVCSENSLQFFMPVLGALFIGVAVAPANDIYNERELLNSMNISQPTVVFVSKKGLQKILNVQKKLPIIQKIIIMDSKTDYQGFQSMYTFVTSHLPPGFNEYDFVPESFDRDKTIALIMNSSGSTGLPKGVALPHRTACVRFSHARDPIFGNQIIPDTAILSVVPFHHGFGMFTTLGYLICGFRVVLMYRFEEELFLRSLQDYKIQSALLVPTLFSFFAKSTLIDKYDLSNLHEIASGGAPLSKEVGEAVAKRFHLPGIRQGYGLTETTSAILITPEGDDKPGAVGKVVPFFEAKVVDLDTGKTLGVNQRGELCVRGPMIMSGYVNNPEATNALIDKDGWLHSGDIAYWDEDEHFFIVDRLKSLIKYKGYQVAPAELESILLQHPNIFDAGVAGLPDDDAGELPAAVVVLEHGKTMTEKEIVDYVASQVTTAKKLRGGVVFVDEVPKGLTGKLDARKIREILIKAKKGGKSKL
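Purified P. pyralis luciferase (10nM final) in 50mM Tris acetate pH 7.5, 10mM Mg acetate, 0.01% Tween-20, 0.05% BSA with 10uM D-luciferin and 10uM ATP. Compounds titrated qHTS. Luminescence imaged on CCD.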
Large screens that a line does not name were inactive. Unless noted, calls follow the shape of the dose curve; as a rule, active = well fitted curve in the direction sought with a large enough effect; inconclusive = small, poorly fitted or top-dose-only effect, or another doubt; inactive = no such curve, though single readings can be large; an effect the other way counts as inactive or inconclusive.

O=C(Nc1cccc(Cl)c1)C1CCCN(Cc2cccc(-c3cccs3)c2)C1 (stereo not given)	HEK293 tox 39.8µM, 3T3 cytotox inconclusive (no result: hNpr1 antagonist, Luciferase inh)
CC(=O)c1ccc(NC(=O)Cn2ccn3nc4c(c3c2=O)CCCC4)cc1	none
O=C(O)COc1ccc(-c2nccc3c2C(=O)N(Cc2c[nH]c4ccccc24)CC(COc2ccc(F)cc2F)O3)cc1 (stereo not given)	3T3 cytotox inconclusive, Luciferase inh 45µM
O=C(c1cc(-c2cccc(C(F)(F)F)c2)c2nncn2n1)N1CCC(c2ccccc2)CC1	HEK293 tox 25µM, 3T3 cytotox inconclusive (no result: hNpr1 antagonist, Luciferase inh)
COc1cccc(NC(=O)c2cc(-c3ccc(C(F)(F)F)cc3)nc3c2cnn3C)c1	HEK293 tox 40µM, 3T3 cytotox inconclusive (no result: hNpr1 antagonist, Luciferase inh)
Cc1sc2cc(C(=O)N3CCCC3)[nH]c2c1CN1CCCCC1	none
COc1ccc(-c2[nH]nc3ncc(-c4ccccc4OC)nc23)c(C)c1	HEK293 tox 89µM, 3T3 cytotox inconclusive
O=C(C1COc2ccccc2C1)N1CCC(n2c(=O)[nH]c3ccccc32)CC1 (stereo not given)	HEK293 tox 22µM, 3T3 cytotox inconclusive, hNpr1 antagonist inconclusive
O=C(NC1CC1)c1ccc(-c2ccc(N3CCCCC3)nc2)cc1	none
CC(=O)Oc1c(-c2ccc(NC(=O)C3CC3)cc2)c(-c2ccccc2F)nn1-c1ccccc1	none
COc1ccc(CN2C[C@@H](F)[C@@H](OCc3nc4ccccc4n3C)C2)cn1	none
CC(=O)N1CCN(c2nccc(Nc3ccccc3F)n2)CC1	HEK293 tox inconclusive (no result: hNpr1 antagonist, Luciferase inh)
C=CCn1cc2c3c(cccc31)[C@H](CC(C)C)N[C@H](C(=O)NCCN1CCOCC1)C2	HEK293 tox 89.1µM, 3T3 cytotox inconclusive
CCCCn1c(=O)c(C(=O)NCCOC)nc2cccnc21	none (no result: hNpr1 antagonist, Luciferase inh)
Cc1ccccc1C(=O)NC1CCN(C(=O)c2ccc(-c3cncnc3)cc2)CC1	none (no result: hNpr1 antagonist, Luciferase inh)
CCOC(=O)CNC(=O)N1CC2(CCCCC2)CC1COc1ccc(OC)cc1 (stereo not given)	none (no result: hNpr1 antagonist, Luciferase inh)
COc1ccc(CN2CCOc3ccc(C(=O)NCc4ccc(C)cc4)cc3C2)cc1OC	HEK293 tox inconclusive, 3T3 cytotox inconclusive
COc1ccc(-c2noc([C@@H]3C[C@H](NS(=O)(=O)c4ccccc4)CN3C)n2)cc1	HEK293 tox 89µM, 3T3 cytotox inconclusive
CNC(=O)c1cc(C)nc2onc(C3CCCN(C(=O)Cc4ccc(OC)cc4)C3)c12 (stereo not given)	none (no result: hNpr1 antagonist, Luciferase inh)
COc1cccc(NC(=O)c2ccc3c(c2)N(C)C2CCCCN2C3=O)c1 (stereo not given)	HEK293 tox inconclusive, 3T3 cytotox inconclusive, Luciferase inh inconclusive
COc1ccc(CC(=O)NCc2cc(C)cc3c(C)c(C)[nH]c23)c(OC)c1	HEK293 tox inconclusive, 3T3 cytotox inconclusive
O=C(NCc1cccs1)c1noc(-c2ccc(F)cc2)n1	HEK293 tox inconclusive, 3T3 cytotox inconclusive, Luciferase inh inconclusive
O=C(c1cccs1)N1CCC(n2cc(-c3nc(-c4ccccc4)no3)nn2)CC1	HEK293 tox 35µM, 3T3 cytotox inconclusive, hNpr1 antagonist inconclusive
CCN1CCN(C(=O)c2cn3cc(-c4cccc(C(F)(F)F)c4)sc3n2)CC1	none (no result: hNpr1 antagonist, Luciferase inh)
Cn1cc(-c2cnc3[nH]cc(CC(=O)N4CCCC4)c3c2)cn1	3T3 cytotox 32µM
Cn1cc(CC(=O)N2CCCc3ncc(C(=O)NCc4cccs4)cc32)c2ccccc21	HEK293 tox inconclusive, 3T3 cytotox inconclusive
CC(=O)c1ccc(NC(=O)CN2C(=O)NC3(CCC(C(C)(C)C)CC3)C2=O)cc1 (stereo not given)	HEK293 tox inconclusive, 3T3 cytotox inconclusive
COCc1ccc2c(c1)c(OC(C)(C)C(=O)NCCCn1ccnc1)nn2Cc1ccccc1	3T3 cytotox 22µM
COc1ccc2nc(C[C@@H]3C[C@@H](C(C)C)[C@H](CNCc4ccccn4)C=C3C)[nH]c2c1	HEK293 tox 79.4µM, 3T3 cytotox inconclusive
Cn1ncc2c(C(=O)N3CCN(c4ncccn4)CC3)cc(-c3ccccc3)nc21	HEK293 tox inconclusive (no result: hNpr1 antagonist, Luciferase inh)
COCCCn1c(=O)c(C(=O)NCCCc2ccccc2)nc2cccnc21	none (no result: hNpr1 antagonist, Luciferase inh)
Cc1ccc(C(=O)NC2CCN(c3cnn(CC4CC4)c(=O)c3)CC2)cc1C	none
Cc1ccc(C2Cn3nnc(C(=O)N4CCC(C(=O)NCc5cc(F)ccc5F)CC4)c3CO2)cc1 (stereo not given)	Luciferase inh 35µM
CC(C)(C)C(=O)N1CCC2(CC1)CCN(Cc1cccs1)c1ccccc1O2	HEK293 tox 35µM, 3T3 cytotox inconclusive
COc1ccc(-c2ccc3ncc(Nc4ccccc4C)n3n2)cn1	HEK293 tox inconclusive, 3T3 cytotox 89µM
COc1ccccc1OC1CCN(Cc2cc3n(n2)CCNC3)CC1	none
CC(C)C[C@@H]1N[C@H](C(=O)N2CCOCC2)Cc2cn(Cc3cccnc3)c3cccc1c23	none
CCCCN(C)C(=O)CCC1CCN(c2cc(NC3CC3)ncn2)CC1	HEK293 tox 32µM, 3T3 cytotox inconclusive, hNpr1 antagonist 18µM
O=C(Cc1c[nH]c2ncc(-c3ccccc3)cc12)NCC1CCOCC1	HEK293 tox 79µM, 3T3 cytotox inconclusive
O=C(Nc1ccccc1)N1CCCN(c2ccc3nnc(-c4ccccc4)n3n2)CC1	3T3 cytotox inconclusive (no result: hNpr1 antagonist, Luciferase inh)
COc1ccccc1-c1cc(C(=O)Nc2ccc(Cl)cc2)c2cnn(C)c2n1	HEK293 tox 22µM, 3T3 cytotox inconclusive (no result: hNpr1 antagonist, Luciferase inh)
COc1ccc(-c2noc([C@@H]3C[C@H](NCc4ccc(N(C)C)cc4)CN3C)n2)cc1	HEK293 tox 35µM, 3T3 cytotox 50µM, Luciferase inh 63µM
Cc1ccc(S(=O)(=O)N[C@H]2C[C@@H](c3nc(-c4ccccc4)no3)N(C)C2)cc1	HEK293 tox inconclusive, Luciferase inh inconclusive
COc1ccc(-n2c(=O)c(C(=O)NC3CCCC3)nc3cccnc32)cc1	none (no result: hNpr1 antagonist, Luciferase inh)
Cc1nn(-c2cccc(Br)c2)c(C)c1[C@@H]1C=C[C@@H](NS(C)(=O)=O)C1	HEK293 tox inconclusive, 3T3 cytotox inconclusive, hNpr1 antagonist inconclusive, Luciferase inh 56.2µM
COc1ccc(C(=O)N2CCC3(CC2)CCN(Cc2cccs2)c2ccccc2O3)cc1	HEK293 tox 40µM, 3T3 cytotox inconclusive
O=C(NCCN1CCOCC1)c1ccc(-c2ccc(N3CCCCCC3)nc2)cc1	HEK293 tox 35µM, 3T3 cytotox 35µM, Luciferase inh inconclusive
O=C(c1ccc(Cl)cc1)N1CCC2(CC1)C(=O)NCN2CCc1ccc(Cl)cc1	HEK293 tox 40µM, 3T3 cytotox inconclusive (no result: hNpr1 antagonist, Luciferase inh)
COC1CN(c2cccc(F)c2)C12CCN(C(=O)c1ccc3ncccc3c1)CC2 (stereo not given)	HEK293 tox inconclusive (no result: hNpr1 antagonist, Luciferase inh)
CCOC(=O)c1ccccc1NC(=O)CN1C(=O)NC(c2ccc(C)cc2)C2=C1COC2=O (stereo not given)	HEK293 tox 32µM, 3T3 cytotox inconclusive
Cc1noc2c(N(C)C)cc(-c3cccnc3)nc12	3T3 cytotox inconclusive
